In the OligoGym collection one finds sensor-assay potency score (higher = more potent) data, which are given here for 36 sequences.

Some targets named below: PCTP; PEBP1; PECR; PEG10; PEAR1.
What all share (assay): pooled miR-30 sensor sort-seq; sequence = guide strand
Holding throughout (conditions): shRNA
Note: reference of the scale not given here.

The sequence TAGAACACACTTTTCTTCCCAG had a sensor-assay potency score (higher = more potent) with PCTP of 0.135.

TATTATACATGCAACACTGAAC showed a sensor-assay potency score (higher = more potent) with PEBP1 of -0.804.

The sequence TTTGACAACAGAAAGGTCCCCT had a sensor-assay potency score (higher = more potent) with PECR of 0.815.

Consider TAGTTCTCCACAGCAGTCTGGG, for which the sensor-assay potency score (higher = more potent) with PECR was -0.504.

Sequence TTTGATCAAAACATAAATCAGA registered a sensor-assay potency score (higher = more potent) with PEBP1 of -0.67.

In turn, TTTCTTTTTTACATTCTGGGTT showed a sensor-assay potency score (higher = more potent) with PEBP1 of 0.0306.

In the assay with PEG10, TTGCCATCGAACTTCTCTGGGA showed a sensor-assay potency score (higher = more potent) of -0.275.

Turning to TTCCATACCAACTATAAGCTTT, in the assay with PECR, the sensor-assay potency score (higher = more potent) is -0.179.

Sequence TCTGGGAATAAATAACTCCAGG showed a sensor-assay potency score (higher = more potent) with PECR of -1.4.

Turning to TAACACGTGCCAGCCACCGGGG, the sensor-assay potency score (higher = more potent) with PEBP1 was -1.45.

For ATTGCTGTAGCTATAGCTGTAG, the sensor-assay potency score (higher = more potent) with PEAR1 is -0.261.

In the case of ATACATGCAACACTGAACTGGG, in the assay with PEBP1, the sensor-assay potency score (higher = more potent) came out at 0.364.

TAGAACTGATGTGTTCAGCAGG displayed a sensor-assay potency score (higher = more potent) in the assay with PECR of -0.616.

The sequence TAAACTGCTTTGCACATGTAGA displayed a sensor-assay potency score (higher = more potent) in the assay with PECR of -1.07.

Consider TCAATCTCTCCAACTTACGGGA, for which, in the assay with PECR, the sensor-assay potency score (higher = more potent) is -0.32.

In the assay with PEBP1, TATACATGCAACACTGAACTGG yielded a sensor-assay potency score (higher = more potent) of 0.186.

TGCAATGTGAGGCAACACCAGC: the sensor-assay potency score (higher = more potent) in the assay with PEG10 is -1.84.

In the assay with PEAR1, TAGTAGTGACTGTAGCTCGGAG registered a sensor-assay potency score (higher = more potent) of -0.228.

Turning to TTCATCTTTTTGACAACAGAAA, in the assay with PECR, the sensor-assay potency score (higher = more potent) was -1.6.

The sequence TTTCACATGAGCAGCGTGCAGA gave a sensor-assay potency score (higher = more potent) with PEAR1 of -0.314.

TATCACTGTAGACCTGGTCTTT registered a sensor-assay potency score (higher = more potent) in the assay with PEBP1 of -0.444.

For TAGCAGGTCCCGTTCGAGGGGT, the sensor-assay potency score (higher = more potent) in the assay with PEAR1 was -0.75.

In the case of TCTGGCATGACATACTCGGAGC, in the assay with PEAR1, the sensor-assay potency score (higher = more potent) is -0.939.

Consider TTCATCTCCATGTAGCTGCTCT, for which, in the assay with PEAR1, the sensor-assay potency score (higher = more potent) was 0.0491.

Regarding TAATCGGAGAGGACTGTGCCAC, the sensor-assay potency score (higher = more potent) with PEBP1 was -0.276.

With TGCTCTATCACTGTAGACCTGG, in the assay with PEBP1, the sensor-assay potency score (higher = more potent) was 0.029.

The sequence TTGTGCATCAGGTAGTGGGAGC yielded a sensor-assay potency score (higher = more potent) with PEG10 of -1.26.

As to TTGCCTTTTTGCCAGTGCCGAT, in the assay with PEAR1, the sensor-assay potency score (higher = more potent) is -1.65.

For TTCTTTTTTACATTCTGGGTTG, the sensor-assay potency score (higher = more potent) with PEBP1 is -0.707.

With TATGGGAATGACTCGTGCCTGC, the sensor-assay potency score (higher = more potent) with PECR is -0.624.

In the case of TAGCTATAGCTGTAGCTTCGGT, the sensor-assay potency score (higher = more potent) in the assay with PEAR1 is -1.04.

In the assay with PEAR1, TTGCTGTAGCTATAGCTGTAGC returned a sensor-assay potency score (higher = more potent) of -1.31.

Turning to TTCTCTGGGAGGTCTTCTGGGC, in the assay with PEG10, the sensor-assay potency score (higher = more potent) was -0.944.

In the assay with PEBP1, TAAACCAGCCAGACATAGCGGT had a sensor-assay potency score (higher = more potent) of -0.718.

In turn, TATAGCTGTAGCTTCGGTCCAG registered a sensor-assay potency score (higher = more potent) in the assay with PEAR1 of 0.0436.

TTGATCCGTATTCCACTGCAGG yielded a sensor-assay potency score (higher = more potent) in the assay with PECR of -0.697.
